Mot1-301 SUMO: yeast Mot1-301 growth rescue at high temperature, primary screen, SUMOylation pathway inhibitor project, S. cerevisiae, ATP luminescence, 38.5C | growth rescue, % at 18.8 µM | hit rate 1% among 320,000 | S. cerevisiae Mot1-301 growth rescue; percent above DMSO median, 100 means doubled;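 active = every valid replicate shows activation above 250% relative to neutral control wells; inactive = the rest, any valid replicate at or below 250%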
HDAC3 inhib: HDAC3 deacetylase inhibitors, primary screen, biochemical, fluorescence, cell-free homogeneous | recombinant HDAC3, fluorogenic peptide/trypsin coupled | inhibition, % at 8.3 µM | hit rate 0.15% among 320,000; in the data active = inhibition above about 26%, passing the limit was not always enough; inconclusive = no clear call, values can overlap the other calls
LANA-H2B inh: blockers of LANA interaction with H2A/H2B – biochemical, FP readout, HTS, primary screen; inhibition, % (concentration not given with the values); Protein LANA1 (Human herpesvirus 8 type P (isolate GK18)), Q9QR71; cell-free LANA-H2A/H2B peptide, fluorescence polarization; hit rate 0.6% among 320,000; AID 2629, 2010; in the data active = inhibition mostly above about 10%, no sharp cut-off; inactive = mostly below about 6.7%
IDE cell activ: human IDE activators in live cells, primary screen, fluorescence polarization, HEK cells, FAbeta-B substrate; Insulin-degrading enzyme (Homo sapiens), P14735; FAbeta-B cleavage; 0% vehicle, 100% cell-free pure enzyme wells; activation, % at 5.96 µM; hit rate 0.073% among 340,000; AID 493087, 2011;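 active = activation above the mean of all tested compounds plus 3 SD, set per screening campaign, cut at about 17% in these data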
IDE inh: human IDE inhibitors in live cells, primary screen, fluorescence polarization, HEK cells, FAbetaB substrate. Insulin-degrading enzyme (Homo sapiens), P14735. FAbetaB cleavage. inhibition, % at 5.59 µM. hit rate 0.41% among 320,000. AID 434962, 2010;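 active = percent inhibition above the average of all tested compounds plus 3 SD, set per screening campaign, cut at about 16% in these data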;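 note: IDE supplied by intact live HEK cells; FP after avidin binding of uncleaved biotin substrate so inhibition keeps polarization high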
IDE cell inh cf: human IDE inhibitors in live cells, confirmation, fluorescence polarization, HEK cells, FAbetaB substrate; shares compounds with IDE inh; FAbetaB cleavage; inhibition, % at 5.59 µM; AID 435028, 2010; hit rate 51% among 1,200;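 active = mean inhibition across triplicate wells above the cutoff set by the earlier primary insulin-degrading enzyme screen, cut at about 16% in these data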
HEK cytotox: cytotoxicity in HEK cells, cytotoxicity control for IDE inhibitor project, cell-based, luminescence; HEK293 cytotoxicity, ATP luminescence; inhibition, % at 5.59 µM; AID 449730, 2010; shares compounds with IDE inh; hit rate 28% among 1,200; in the data active = inhibition above about 22%
Each line names hits and unclear results; the compound was inactive in the other large screens (follow-up assays come after a bar, where shown). Compounds with a hit are over-represented: about 2.1% of the library has one in this group of screens.

Cc1ccc(C)c(NC(=O)CN(C)C(=O)c2cc3c(s2)CCCCC3)c1	none
Cc1ccc(/C=C/C(=O)NC(=S)Nc2ccc(S(=O)(=O)Nc3cc(C)on3)cc2)cc1	IDE inh 25 | IDE cell inh cf 21 | HEK cytotox inactive
CC(C)(C)c1ccc(S(=O)(=O)C(C)(C)C)cc1	none
CCN(CC)c1ccc(/C=C(/C#N)C(=O)NCc2ccccc2)o1	IDE inh 103 | IDE cell inh cf 153 | HEK cytotox inactive
Cc1ccc(-c2cc(C(=O)Nc3ccc(S(=O)(=O)N4CC(C)OC(C)C4)cc3)[nH]n2)c(O)c1 (stereo not given)	IDE inh 20 | IDE cell inh cf inactive | HEK cytotox 32
Cc1cc2nc(-c3ccc(SCC(=O)Nc4ccc(S(=O)(=O)N5CCCC5)cc4)nc3)[nH]c2cc1C	IDE inh 17 | IDE cell inh cf inactive | HEK cytotox inactive
Oc1cc(-n2cccn2)c(O)cc1-n1cccn1	IDE inh 36 | IDE cell inh cf inactive | HEK cytotox 39
CCN(CC)c1ccc(/C=C(/C#N)C(=O)NC(C)C)o1	IDE inh 27 | IDE cell inh cf 30 | HEK cytotox inactive
NC(=O)NC(Cc1ccccc1)C(=O)NCCCSc1ccccc1 (stereo not given)	none
COCCC(=O)N1CCC(n2nccc2NC(=O)c2ccccc2C)CC1	none
COc1ccc(CNC(=O)N2CCN(c3cccc(C)c3C)CC2)cc1OC	IDE inh 17 | IDE cell inh cf inactive | HEK cytotox inactive
CC(OC(=O)c1n[nH]c2ccccc12)C(=O)Nc1ccccc1[N+](=O)[O-] (stereo not given)	none
CCOC(=O)C1CCCN(C(=O)Cn2cnc3sc(C)c(S(=O)(=O)N4CCOCC4)c3c2=O)C1 (stereo not given)	none
CCN(CC(=O)Nc1c(F)cccc1F)C(=O)/C=C/c1ccc2c(c1)OCO2	none
CCOc1ccccc1-n1c(SCC(N)=O)nnc1-c1cccnc1	IDE inh 17 | IDE cell inh cf inactive | HEK cytotox inactive
N/C(=N/OC(=O)c1ccccc1F)c1nonc1N	none
Cc1cccc(N2C(=O)c3cccc4c(N(C)CCO)ccc(c34)C2=O)c1	LANA-H2B inh 20, IDE inh 79 | IDE cell inh cf 110 | HEK cytotox inactive
O=C(COc1ccc(S(=O)(=O)N2CCOCC2)cc1)N1CCN(c2ccccc2)CC1	IDE inh 21 (no result: HDAC3 inhib) | IDE cell inh cf inactive | HEK cytotox 22
Cn1c(N)c(C(=O)COC(=O)c2ccc(OC(F)F)cc2)c(=O)n(C)c1=O	none
Cc1ccc(S(=O)(=O)N2CCCN(C(=O)c3cc4ccccc4[nH]3)CC2)cc1	IDE inh 16 | IDE cell inh cf inactive | HEK cytotox inactive
CCN(CC)CCn1c2c(c(SCC(=O)Nc3ccccc3Cl)nc1=O)CCC2	none
CSCCC(NC(=O)CCC(=O)OCC(=O)[C@@]1(O)CCC2[C@@H]3CCC4=CC(=O)C=C[C@]4(C)C3[C@@H](O)C[C@@]21C)C(=O)O (stereo not given in full)	none
Cc1cc(C)nc(NC(=NCCc2c[nH]c3ccccc23)NC(=O)C(C)(C)C)n1	none
O=C(N/N=C/c1ccc(O)cc1O)C(=O)N/N=C/c1ccc(O)cc1O	none
C[C@@H](NC(=O)[C@@H]1Cc2ccccc2CN1)C(=O)Nc1ccc2c(c1)OCCO2	none
O=S(=O)(c1ccc(F)cc1)N(CCO)CC(O)Cn1c2ccccc2c2ccccc21 (stereo not given)	none
CCN1CCC2(CC1)C(C#N)=C(N)Oc1c2sc2nc(C)cc(C)c12	IDE inh 35 | IDE cell inh cf inactive | HEK cytotox inactive
CCOc1ccc2[nH]c3c(NCCc4ccc(OC)c(OC)c4)ncnc3c2c1	IDE inh 17 | IDE cell inh cf inactive | HEK cytotox 41
Cc1ccc(S(=O)(=O)N2CCOCC2)cc1NC(=O)COC(=O)CNC(=O)c1ccc(Oc2ccccc2)cc1	IDE inh 17 | IDE cell inh cf inactive | HEK cytotox inactive
Cc1nc2ccccc2c(=O)n1-c1ccc(NS(=O)(=O)c2ccc(F)cc2)cc1	IDE inh 22 | IDE cell inh cf inactive | HEK cytotox inactive
CCOC(=O)CN1C(=O)S/C(=C/c2ccc(N3CCCCC3)o2)C1=O	IDE inh 19 | IDE cell inh cf 69 | HEK cytotox inactive
O=C(NCCC1=CCCCC1)Nc1ccc2nsnc2c1	IDE inh 31 | IDE cell inh cf 17 | HEK cytotox inactive
CN1CCS/C1=C/C=C1/SC(=S)N(Cc2ccccc2)C1=O	IDE inh 105 | IDE cell inh cf 82 | HEK cytotox inactive
CC(C)(C)NC(=O)C(=O)NCc1ccccn1	none
O=C(NC1CCN(S(=O)(=O)c2ccccc2)CC1)c1cccc(F)c1	none
CCCCOCCCNc1ncnc2c1[nH]c1ccccc12	IDE inh 25 | IDE cell inh cf inactive | HEK cytotox 73
CCC1=NN2C(=N)/C(=C\c3ccc(SCc4ccco4)o3)C(=O)N=C2S1	IDE inh 22 | IDE cell inh cf inactive | HEK cytotox inactive
O=c1[nH]c(Nc2ccccc2)cc2ccccc12	IDE inh 19 | IDE cell inh cf inactive | HEK cytotox inactive
c1coc(-c2nnc(-c3ccco3)nn2)c1	none
COc1cc(/C=C(\C#N)C(=O)NCCc2ccccc2)cc(OC)c1O	IDE inh 44 | IDE cell inh cf 76 | HEK cytotox inactive
CC(NC(=O)/C=C/c1ccccc1)c1ccccc1 (stereo not given)	none
O=C(NNC1=Nc2cccc3cccc1c23)c1ccccc1Br	IDE inh 16 (no result: HDAC3 inhib, LANA-H2B inh) | IDE cell inh cf inactive | HEK cytotox inactive
Cc1ccc2[nH]c3c(NCCCN4CCCC4=O)ncnc3c2c1	IDE inh 18 | IDE cell inh cf inactive | HEK cytotox inactive
O=C(O)c1ccccc1NS(=O)(=O)c1cccc(-n2sc3ccccc3c2=O)c1	HDAC3 inhib 54, IDE inh 90 | IDE cell inh cf 73 | HEK cytotox inactive
CCN(C(=O)CSc1nnc(-c2ccc(C)cc2)n1N)c1c(N)n(Cc2ccccc2)c(=O)[nH]c1=O	none (no result: Mot1-301 SUMO, HDAC3 inhib, LANA-H2B inh, IDE inh)
COc1cc(SSc2cc(OC)cc([N+](=O)[O-])c2N)c(N)c([N+](=O)[O-])c1	IDE inh 21 (no result: HDAC3 inhib) | IDE cell inh cf 18 | HEK cytotox 24
Cc1[nH]n(-c2ccccc2)c(=O)c1N=Nc1ccc2c(c1)OCO2	none
COc1ccc(C2CC(c3cccs3)=NN2C(=O)CSc2nc(=O)n3ccccc3n2)cc1 (stereo not given)	IDE inh 17 (no result: HDAC3 inhib, LANA-H2B inh) | IDE cell inh cf inactive | HEK cytotox inactive
Cc1ccc(OCc2ccc(C(=O)NCC3CCCO3)cc2)cc1C (stereo not given)	none (no result: LANA-H2B inh)
O=C(CN1CCN(Cc2ccccc2)CC1)Nc1cccc(Br)c1	none
